# From PubChem BioAssay (NCATS)
# Inconclusive results are not listed. Calls of active or inactive are those of the source. Calls follow the shape of the dose curve; as a rule, active = well fitted inhibition curve with a large enough effect; inconclusive = small, poorly fitted or top-dose-only effect; inactive = flat fitted curve, though single readings scatter.
# Target: Lysine-specific demethylase 5B (Homo sapiens) (UniProt Q9UGL1)
# Test: Optimization screen for KDM5B Histone Demethylases FDH coupled qHTS against the LOPAC library (AID 1347166)
# Details: KDM5B demethylation, FDH-coupled NADH fluorescence (FDH is formaldehyde dehydrogenase); series mostly up to 57.5 µM
# How it was run: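 KDM5BDeltaAP (200nM final) in 50mM HEPES pH 7.5, 0.01% Tween-20 was preincubated with compound for 10 min at room temperature. A substrate mix of 12.5uM H3K4Me3, 25uM a-ketoglutarate, ascorbate, Fe2+, NAD+ and formaldehyde dehydrogenase was then added. NADH fluorescence (340/450 nm) was read initially and after 30 min.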
# Lysine-specific demethylase 5B (Homo sapiens), sequence (Q9UGL1 whole entry, looked up): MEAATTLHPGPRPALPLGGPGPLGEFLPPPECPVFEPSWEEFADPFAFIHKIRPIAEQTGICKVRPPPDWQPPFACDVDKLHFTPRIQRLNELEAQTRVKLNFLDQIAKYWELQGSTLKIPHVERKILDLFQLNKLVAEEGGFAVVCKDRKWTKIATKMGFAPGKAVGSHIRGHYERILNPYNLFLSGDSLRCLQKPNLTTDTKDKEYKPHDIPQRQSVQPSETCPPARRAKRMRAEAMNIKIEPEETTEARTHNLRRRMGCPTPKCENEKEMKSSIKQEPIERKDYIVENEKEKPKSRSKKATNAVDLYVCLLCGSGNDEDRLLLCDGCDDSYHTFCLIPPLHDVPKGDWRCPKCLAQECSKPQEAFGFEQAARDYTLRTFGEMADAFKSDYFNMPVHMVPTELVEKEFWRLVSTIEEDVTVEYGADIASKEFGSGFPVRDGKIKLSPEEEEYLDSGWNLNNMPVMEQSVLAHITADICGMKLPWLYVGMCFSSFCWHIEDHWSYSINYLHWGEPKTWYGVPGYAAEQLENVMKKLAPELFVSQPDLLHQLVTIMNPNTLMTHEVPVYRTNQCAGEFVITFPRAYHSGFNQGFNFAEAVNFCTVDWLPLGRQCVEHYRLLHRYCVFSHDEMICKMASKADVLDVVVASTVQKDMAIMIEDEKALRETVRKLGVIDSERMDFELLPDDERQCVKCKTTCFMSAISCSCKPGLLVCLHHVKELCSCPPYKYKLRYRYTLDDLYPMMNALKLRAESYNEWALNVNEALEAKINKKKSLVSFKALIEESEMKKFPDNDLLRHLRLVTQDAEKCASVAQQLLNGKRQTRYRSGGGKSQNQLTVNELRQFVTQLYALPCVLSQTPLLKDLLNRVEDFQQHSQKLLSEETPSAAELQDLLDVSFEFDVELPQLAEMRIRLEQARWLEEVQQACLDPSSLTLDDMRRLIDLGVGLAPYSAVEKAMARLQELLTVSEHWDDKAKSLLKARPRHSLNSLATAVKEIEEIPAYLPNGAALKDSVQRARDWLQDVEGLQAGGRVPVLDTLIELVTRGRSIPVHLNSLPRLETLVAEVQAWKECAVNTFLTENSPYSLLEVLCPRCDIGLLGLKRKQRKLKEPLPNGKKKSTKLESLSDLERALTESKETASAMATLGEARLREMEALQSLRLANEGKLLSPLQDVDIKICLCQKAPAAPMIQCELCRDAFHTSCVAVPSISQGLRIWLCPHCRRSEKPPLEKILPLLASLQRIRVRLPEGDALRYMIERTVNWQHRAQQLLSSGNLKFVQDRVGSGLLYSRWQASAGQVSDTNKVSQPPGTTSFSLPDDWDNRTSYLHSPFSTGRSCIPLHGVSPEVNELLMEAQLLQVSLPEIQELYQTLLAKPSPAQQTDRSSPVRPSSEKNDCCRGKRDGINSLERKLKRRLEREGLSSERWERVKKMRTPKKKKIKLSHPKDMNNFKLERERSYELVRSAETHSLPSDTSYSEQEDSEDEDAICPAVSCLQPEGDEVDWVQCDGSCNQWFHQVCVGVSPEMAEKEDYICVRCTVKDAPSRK
row,Structure (SMILES),outcome
1,NC(=S)c1ccc[n+]([C@@H]2O[C@@H](COP(=O)([O-])OP(=O)(O)OC[C@H]3O[C@@H](n4cnc5c(N)ncnc54)[C@H](OP(=O)(O)O)[C@@H]3O)C(O)C2O)c1 (stereo partly specified),inactive
2,Nc1ncnc2c1ncn2[C@@H]1O[C@H](COP(=O)(O)CP(=O)(O)OP(=O)(O)O)[C@@H](O)[C@H]1O,inactive
3,NC[C@@H]1O[C@H](C23CC4CC(CC(C4)C2)C3)Cc2c1ccc(O)c2O,inactive
4,COc1cc(C(O)CO)ccc1OS(=O)(=O)O (stereo unspecified),inactive
5,C#CCN1C(C)=C(C(=O)OC)C(c2cccc([N+](=O)[O-])c2)C(C(=O)OCC)=C1C (stereo unspecified),inactive
6,c1cnc2c(c1)ccc1cccnc12,inactive
7,O=C(O)CNC(=O)C(CS)Cc1ccccc1 (stereo unspecified),inactive
8,COc1ccc(NC(=O)/C=C/c2ccc(Cl)cc2)cc1,inactive
9,COc1cc(SC)ccc1C(=O)N1CCC(Cc2ccccc2)CC1,inactive
10,Cc1cc(NC(=O)Nc2ccc3c(ccn3C)c2)sn1,inactive
11,NCCCS(=O)(=O)O,inactive
12,O=C1/C(=C/c2ccsc2)CC/C1=C\c1cccs1,inactive
13,CC(C)(C=O)Cc1cc(C(C)(C)C)c(O)c(C(C)(C)C)c1,inactive
14,CCN1/C(=C/C(C)=O)Sc2ccc(OC)cc21,inactive
15,N#C/C(=C\c1ccc(-c2cc(Cl)ccc2Cl)o1)C(=O)Nc1cccc2ncccc12,inactive
16,O=C(O)CCCC[C@@H]1CCSS1,inactive

row,Structure (SMILES),outcome
1,Nc1nc(SCc2ccc([N+](=O)[O-])cc2)c2ncn([C@@H]3O[C@H](CO)[C@@H](O)[C@H]3O)c2n1,inactive
2,CNCC[C@H](Oc1ccc(C(F)(F)F)cc1)c1ccccc1,inactive
3,COc1ccccc1CNCCCCCCNCCCCCCCCNCCCCCCNCc1ccccc1OC,inactive
4,C#C[C@]1(O)CC[C@H]2[C@@H]3CCC4=Cc5oncc5CC4(C)[C@H]3CCC21C (stereo partly specified),inactive
5,COc1cccc(OC)c1OCCNCC1COc2ccccc2O1 (stereo unspecified),inactive
6,COc1ccc2c(c1)CCC1C2CC[C@@]2(C)C1CC[C@@H]2NCCCCCCN1C(=O)CCC1=O (stereo partly specified),inactive
7,CC(N)C(=O)OC(C)(C)Cc1ccc(Cl)cc1 (stereo unspecified),inactive
8,OC[C@H]1O[C@@H](n2cnc3c(NC4CCCCC4)ncnc32)[C@H](O)[C@@H]1O,inactive
9,CN1CC(=O)N/C1=N/C(=O)Nc1cccc(Cl)c1,inactive
10,C=CC(C)=C[C@@]1(C)SC(=O)C(C)=C1O,inactive
11,O=C(O)CC[C@@H](C(=O)O)N1C(=O)c2ccccc2C1=O,inactive
12,CN1CCc2cc(NC(=O)Nc3cccnc3)ccc21,inactive
13,CCCCCCCCCCCCCCCCCC(=O)NCC(COP(=O)([O-])OCC[N+](C)(C)C)OCC (stereo unspecified),inactive
14,Cc1nc2sccn2c(=O)c1CCN1CCC(=C(c2ccccc2)c2ccc(F)cc2)CC1,inactive
15,O=[N+]([O-])c1ccc(CSc2ncnc3c2ncn3[C@@H]2O[C@H](CO)[C@@H](O)[C@H]2O)cc1,inactive
